Data taken from PubChem BioAssay AID1850 (Southern Research Specialized Biocontainment Screening …, 2009).
Where “and” joins values, the source holds several entries; their conditions need not be identical. Identical values can stand only once. In all, about 310,000 compounds went through this assay and about 1,000 (0.32%) were called active. How the calls were made is not given here. The list is a sample of the results. Entries with a potency or affinity are not part of this list.

Assay: Inhibition of PhoP regulon, Salmonella typhi GFP reporter cells, confirmation, 4 h (AID 1850);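 further: 0% = induced wells with vehicle and 100% = uninduced wells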
Settings: Salmonella Typhi PhoP-promoter GFP reporter, fluorescence, at 50 µM, stronger effect = higher value

Structure (SMILES)	inhibition
COc1ccc(CSc2nnc(Cc3sc(-c4ccccc4)nc3-c3ccccc3)o2)cc1	7.93% (inactive)
NS(=O)(=O)c1ccc(NC(=S)N2CCN(Cc3ccc4c(c3)OCO4)CC2)cc1	3.73% (inactive)
CC1Oc2ccccc2N(CC(=O)Nc2ccccc2F)C1=O (stereo not given)	-6.46% (inactive)
Cc1cn(C2OC(COC(=O)c3ccccc3)C(O)C2O)c(=O)[nH]c1=O (stereo not given)	-7.25% (inactive)
COc1cc([N+](=O)[O-])ccc1NC(=O)CSc1nnc(C)c(C)n1	13.2% (inactive)
CSc1ccc(/C=C/C(=O)NC(=O)c2ccccc2O)cc1	13.3% (inactive)
Clc1ccc(-c2cc(C3CCNCC3)[nH]n2)cc1	13.5% (inactive)
c1ccc2c(-c3cc(C4CCNCC4)[nH]n3)cccc2c1	-4.64% (inactive)
CCOc1cccc(-c2c(C(=O)N/N=C(\C)c3ccncc3)nnn2-c2nonc2N)c1	0% (inactive)
COc1ccc(CN2CCNC(=O)C2CC(=O)N(C)Cc2ccon2)c(OC)c1 (stereo not given)	-0.06% (inactive)
CC1SC(c2ccc(F)cc2)N(CCc2ccccc2)C1=O (stereo not given)	11.2% (inactive)
O=C(COc1ccccc1Br)c1ccc(O)cc1O	-2.5% (inactive)
N=c1c(C(=O)NCc2ccco2)cc2c(=O)n3ccccc3nc2n1CC1CCCO1 (stereo not given)	-2.9% (inactive)
Cc1ccc(CNC(=O)c2cc3c(s2)CS(=O)(=O)C3)cc1	-3.03% (inactive)
CSc1nc2ccc(Br)cc2[nH]1	2.46% (inactive)
Clc1cc2nc(-c3cccnc3Cl)[nH]c2cc1Cl	-3.66% (inactive)
Cn1c(=O)oc2cc(S(=O)(=O)Nc3ccccc3O)ccc21	-2.19% (inactive)
Cc1cc(OCCN2CCOCC2)ccc1Cl	-0.55% (inactive)
CN1CCN(CCOc2ccc(Cl)c(Cl)c2)CC1	8.06% (inactive)
Clc1ccc(OCCN2CCCCC2)cc1Cl	15% (inactive)
Cc1cc(OCCCN2CCCC2)ccc1Cl	1.13% (inactive)
CCCn1c2ccccc2c2nnc(SCC(=O)Nc3ncccn3)nc21	1.55% (inactive)

Structure (SMILES)	inhibition
CN(C)CCCn1c2c(c(SCC(=O)Nc3nccs3)nc1=O)CCC2	-3.03% (inactive)
O=C(Nc1cccc(Cl)c1)N1CCN(c2ncccn2)CC1	8.55% (inactive)
COc1ccc(CC(=O)NCC(=O)N/N=C/c2ccc(C)o2)cc1	-9.36% (inactive)
C=CCNC(=S)NCc1cccnc1	-7.66% (inactive)
O=C(NNC(=O)C1CCCCC1)c1ccc(Br)cc1	-2.98% (inactive)
C/C(=N\NC(=O)c1cc(Br)ccc1O)c1ccccn1	1.41% (inactive)
C/C(=N\NC(=O)c1ccccn1)c1ccc(Cl)cc1	0.75% (inactive)
C/C(=N\NC(=O)c1ccc(F)cc1)c1ccccn1	-3.7% (inactive)
C/C(=N\NC(=O)c1ccc(Cl)c(Cl)c1)c1ccccn1	3.95% (inactive)
COc1ccc(CCN2CC(C(=O)NCCc3ccccc3C)CCC2=O)cc1 (stereo not given)	0.24% (inactive)
Oc1c(C=NCc2ccc(F)cc2)[nH]c2ccc(Br)c(Cl)c12	-22.5% (inactive)
Oc1cccc(C=NCc2ccccc2)c1	-11.2% (inactive)
O/N=C/c1cc(Br)ccc1OCc1ccc(F)cc1	3.46% (inactive)
O=C(Cc1ccccc1)N/N=C/c1cc(Br)cc(Br)c1O	6.54% (inactive)
CN(/N=C/c1cc(Br)cc(Br)c1O)c1ccccc1	2.46% (inactive)
Oc1cccc(/C=N/N=C/c2cccc(O)c2O)c1O	21.8% (inactive)
COc1cc(Br)cc(/C=N/NC(=O)Cc2ccccc2)c1O	5.08% (inactive)
Oc1c(Br)cc(Br)cc1/C=N/N1CCN(Cc2ccccc2)CC1	-8.57% (inactive)
CCN(CC)CC(C)CNC(=O)CC(C(=O)N1CCc2ccccc21)n1ccnc1 (stereo not given)	-1.96% (inactive)
CC1(C)C2(C#N)C(N)=NC3(OCCO3)C12C#N (stereo not given)	4.42% (inactive)
Cc1ccc(S(=O)(=O)N(C)c2ccc(N)cc2)cc1	8.98% (inactive)
Cc1ccc2nc(SCc3nc4cc(Cl)ccc4c(=O)[nH]3)[nH]c2c1	-3.53% (inactive)

Structure (SMILES)	inhibition
COc1cccc(C2C(=O)N(C3CCCCC3)CC(=O)N2Cc2ccc(F)cc2)c1 (stereo not given)	-2.24% (inactive)
CC[N+](C)(C)CC/C=C1/c2ccccc2Sc2ccc(Cl)cc21	5.02% (inactive)
C[N+](C)(C)CC/C=C1/c2ccccc2CSc2ccccc21	-7.79% (inactive)
CN1CCN(CC/C=C2/c3ccccc3Sc3ccc(S(=O)(=O)N(C)C)cc32)CC1	3.38% (inactive)
OCCN1CCN(CC/C=C2/c3ccccc3Sc3ccc(Cl)cc32)CC1	5.06% (inactive)
CN1CCN(CCC=C2c3ccccc3Sc3ccc(S(=O)(=O)N(C)C)cc32)CC1	-2.21% (inactive)
OCCN1CCN(CC/C=C2/c3ccccc3Sc3ccc(C(F)(F)F)cc32)CC1	-0.41% (inactive)
O=C1[C@@H]2Cc3c([nH]c4ccccc34)C(c3ccc(Cl)cc3)N2C(=O)CN1CCO (stereo not given in full)	3.36% (inactive)
CC(=O)NC(=S)Nc1ccccc1N1CCCCC1	-7.09% (inactive)
COc1ccc(-c2nnc(-c3ccccc3O)o2)cc1	3.32% (inactive)
CCC(C(=O)N1CCCCCC1)n1nc(C)n2c(cc3occc32)c1=O (stereo not given)	-32.5% (inactive)
CS(=O)(=O)N(CC(=O)Nc1ccccc1C(=O)NCc1ccco1)c1ccc2c(c1)OCCO2	-8.68% (inactive)
Cc1c(C(=O)N2CCOCC2)sc2ncn(CC(=O)N3CCC(C)CC3)c(=O)c12	0.7% (inactive)
Clc1ccc(COC(Cn2ccnc2)c2ccc(Cl)cc2Cl)c(Cl)c1 (stereo not given)	-1.14% (inactive) and 1.85% (inactive)
Clc1ccc(COC(Cn2ccnc2)c2ccc(Cl)cc2Cl)cc1 (stereo not given)	-0.54% (inactive)
Cn1ccsc1=NC(=O)c1ccc(S(=O)(=O)C(F)F)cc1	2.31% (inactive)
CCOc1ccccc1-c1nc(-c2ccc(NC(=O)Cc3ccccc3OC)cc2)no1	1.73% (inactive) and -10.4% (inactive)
O=C(C[n+]1ccn(-c2ccccc2)c1)c1ccc([N+](=O)[O-])cc1	4.4% (inactive)
O=C(Cn1c[n+](CC(=O)c2ccc([N+](=O)[O-])cc2)cn1)c1ccc([N+](=O)[O-])cc1	7.72% (inactive) and 18.6% (inactive)
C[n+]1ccn(CC(=O)c2ccc(Cl)cc2)c1	-7.58% (inactive)
O=C(Cn1cc[n+](CC(=O)c2ccccc2)c1)c1ccccc1	18.8% (inactive)
